Experimental data: ChEMBL document CHEMBL3988442, “University of Dundee, Small-Polar-MMV Screening Library” (2021)
About 950 (1.4%) of roughly 69,000 compounds showed an effect of 50% or more. The sample holds strong results, similar compounds and a random draw of the others, so the mix is not that of the screen.

tested on: Mycobacterium tuberculosis; assay: Cornell M. t heat shock assay; assay type: functional, organism-based; design: dose or concentration left out as unconfirmed; also: in the data most compounds retested in dose-response had high values

| SMILES | Percent Effect [%] |
| --- | --- |
| COc1ccc(CNC(=O)C2=NN(c3ccc(C)cc3)C(=O)CN2)cc1 | 24.03 |
| COCC1Cn2nnc(-c3cnn(C)c3)c2CN1Cc1ccsc1.O=C(O)C(F)(F)F (centres undefined) | 14.81 |
| COCCN1CCCC12CCN(C(=O)CC1CCCC1)CC2.O=C(O)C(F)(F)F | -21.16 |
| CSc1ccc(CN(CCO)Cc2nccn2C)cc1 | -17.8 |
| Cc1cc(Cl)ccc1-n1ncc(C(=O)N(C)CCc2ccccn2)c1N | 67.07 |
| CCC(C)Oc1ccc(CNCCNS(C)(=O)=O)cc1Cl (centres undefined) | 14.23 |
| Cc1cc2c(cc1CNC(Cc1cccs1)c1nccs1)OCO2.Cl (centres undefined) | 5.172 |
| O=C(O)C(F)(F)F.O=C1C[C@H]2[C@H](CCN2Cc2ccccn2)N1CC1CC1 | -8.238 |
| O=C(c1cc(COc2ccc3c(c2)OCO3)[nH]n1)N1CCSCC1 | 62.66 |
| CC(C)Nc1nc(N2CCCC2)nc2c1CN(C(C)C)CC2 | 101.9 |
| CCc1cc(NCCc2cccnc2)n2nc(C)c(C)c2n1 | 66.22 |
| O=C(CCC1CCCO1)NCCCC(=O)Nc1ccc(Cl)cc1 (centres undefined) | 104.2 |
| COCC1N(C(=O)c2ccco2)[C@H]2CC[C@]1(O)CC2 (some centres undefined) | 16.02 |
| COCC(=O)N1CC[C@@H]2O[C@@H](C)C[C@H]2C1 | -1.773 |
| CC(C)N1CCc2nnc(COc3cncnc3)n2CC1.O=C(O)C(F)(F)F | -11.8 |
| O=C(O)C(F)(F)F.O=C(c1cscn1)N1CC[C@@H]2[C@@H]1CCN2C1CCOC1 (some centres undefined) | 5.753 |
| COc1nccnc1-c1cccc(-c2ccn(CC3COCCO3)n2)c1 (centres undefined) | -10.15 |
| CN1C[C@@H]2CC[C@H](CC1=O)N2C(=O)c1cc2ccccc2[nH]c1=O | 6.279 |
| O=C(CN1CCOC(Cn2cccn2)C1)NCc1cccs1 (centres undefined) | -0.5047 |
| CC1(C)CC(N2Cc3nc(N4CCCC4)ncc3C2=O)CC(C)(C)N1 | 8.213 |

| SMILES | Percent Effect [%] |
| --- | --- |
| Cl.NCCC(=O)Nc1ccc(-c2ccccc2)cc1 | 3.2 |
| CCc1noc(CNCC2CCCN2c2cccnn2)n1 (centres undefined) | 11.99 |
| c1cc(C2CCCN2CC2CC2)n[nH]1 (centres undefined) | 1.213 |
| O=C(O)C(F)(F)F.O=C([C@@H]1C[C@@H]2CCN(CCc3ccccc3)C[C@H]2O1)N1CCCC1 | 7.524 |
| Br.Cn1cc(CN2CCOC(c3cccc(-c4cncnc4)n3)C2)cn1 (centres undefined) | -10.8 |
| Cl.NCC1CCCCN1C(=O)Cc1cccc(Cl)c1 (centres undefined) | -16.31 |
| O=c1cc(CN2CC[C@H]3CC[C@@H](C2)N3)c2cccc3c2n1CCC3 | -15.55 |
| Cn1cc(N2C(=O)CC[C@@H]3[C@H]2CCN3CCc2ccccc2)cn1.O=C(O)C(F)(F)F.O=C(O)C(F)(F)F | -25.96 |
| CCc1nccn1-c1cccc(C2CCCN2)n1.Cl.Cl (centres undefined) | 8.16 |
| CNC(=O)C1(C)CN(Cc2cn(C)c3ccc(F)cc23)CCO1 (centres undefined) | 39.76 |
| CCCOc1ccccc1CN[C@@H]1CCC[C@H]1Cc1cc(C)no1.O=C(O)CC(O)(CC(=O)O)C(=O)O | -26.27 |
| O=C(O)C(F)(F)F.O=C(O)C(F)(F)F.c1cc(COC[C@]23COC[C@H]2CN(CC2CCC2)C3)ccn1 | -30 |
| CSc1ccc(CNC(c2ccccc2F)c2nccn2C)cc1.Cl (centres undefined) | 112.7 |
| N#Cc1ccc(C(=O)N2CC[C@H]3[C@@H]2CCC(=O)N3c2cccnc2)cc1.O=C(O)C(F)(F)F | 0.7242 |
| CC(C)NC(=O)CNC(=O)c1csc(Cc2ccccc2F)n1 | -1.27 |
| c1csc(CCNc2nc(-c3ccncc3)nc3c2CCNCC3)c1 | 10.45 |
| COc1ccc(CN2CCn3cccc3C2C)cc1F (centres undefined) | 13.47 |
| Cc1cnn(CC2CCCCN2Cc2nc(N)c3ccccc3n2)c1 (centres undefined) | 92.62 |
| CNC(=O)[C@H]1C[C@@H]2CN(Cc3ccc(OC)cc3)C[C@H]1O2.O=C(O)C(F)(F)F | 15.08 |
| Cc1cc(N[C@H]2CCCN(Cc3ccccc3)C2)n2nc(C)cc2n1 | 37.52 |

| SMILES | Percent Effect [%] |
| --- | --- |
| O=C(c1ccon1)N1CCc2ncnc(NCc3ccccn3)c2CC1 | 76.86 |
| O=C(CCCNC(=O)C1CCCO1)Nc1ccc(Cl)cc1 (centres undefined) | -4.15 |
| CS(=O)(=O)NC[C@]12COC[C@H]1CN(Cc1ccc3c(c1)OCO3)C2.O=C(O)C(F)(F)F | 3.977 |
| Cc1ccccc1CS(=O)(=O)Cc1nc(C2CC2)no1 | 92.63 |
| CCOC(=O)c1n[nH]cc1-c1cncn1CCCn1nc(C)cc1C.Cl | 8.544 |
| CCCc1nnc(N[C@H](C)c2ccc(OC)cc2)o1 | 32.03 |
| COCCN1CCO[C@H]2CN(Cc3cccc(C)n3)C[C@H]21.O=C(O)C(F)(F)F.O=C(O)C(F)(F)F | -1.731 |
| Cc1cc(-c2cnc(NCc3cccnc3)nc2C(C)(C)C)on1 | 31.35 |
| Cc1ccc(O[C@@H]2C[C@H]3CN(Cc4nccn4C)CCN3C2)cc1.O=C(O)C(F)(F)F.O=C(O)C(F)(F)F | -24.79 |
| O=C(O)C(F)(F)F.O=C(O)C(F)(F)F.c1cncc(N2CCCC3(CN(Cc4cccs4)CCO3)C2)c1 (centres undefined) | -18.25 |
| COc1cccnc1-c1ccc(F)c2c1OC(CN)C2 (centres undefined) | -14.02 |
| CNc1cncc(C2CCCN2Cc2ccccc2OCC(=O)O)n1 (centres undefined) | 2.446 |
| Cc1ccc(C)c(NC(=O)C(C)N2CCCN(c3nccs3)CC2)c1 (centres undefined) | 26 |
| Cc1nn(C)c(C)c1C1CCCN1Cc1nc(N)c2ccccc2n1 (centres undefined) | -13.27 |
| CCn1cc(NC(=O)c2cccc(CN3C[C@@H](C)O[C@@H](C)C3)c2)nn1 | 87.48 |
| Cc1cc(NC(=O)Cn2nc(C)c(C#N)c2N)ccc1Br | -21.12 |
| COCCCNC(=O)CN(C)C(=O)c1cc(Cl)ccc1O | 100.8 |
| CCC(N)C(=O)N1CCC(OCc2ccc(Cl)c(Cl)c2)CC1.Cl (centres undefined) | 20.26 |
| O=C(c1cccnc1SCc1ccccc1)N1CC[C@@H](O)C1 | 7.782 |
